For 51 compounds, Percent Effect results are on record in ChEMBL document CHEMBL3988442, “University of Dundee, Small-Polar-MMV Screening Library” (2021).

For experiment [1], the target named is T1, Aspartate--tRNA(Asp/Asn) ligase (Mycobacterium tuberculosis (strain ATCC 25618 / H37Rv)) (UniProt P9WFW3). Also: in the data most compounds retested in dose-response had high values.
T1 sequence (whole entry): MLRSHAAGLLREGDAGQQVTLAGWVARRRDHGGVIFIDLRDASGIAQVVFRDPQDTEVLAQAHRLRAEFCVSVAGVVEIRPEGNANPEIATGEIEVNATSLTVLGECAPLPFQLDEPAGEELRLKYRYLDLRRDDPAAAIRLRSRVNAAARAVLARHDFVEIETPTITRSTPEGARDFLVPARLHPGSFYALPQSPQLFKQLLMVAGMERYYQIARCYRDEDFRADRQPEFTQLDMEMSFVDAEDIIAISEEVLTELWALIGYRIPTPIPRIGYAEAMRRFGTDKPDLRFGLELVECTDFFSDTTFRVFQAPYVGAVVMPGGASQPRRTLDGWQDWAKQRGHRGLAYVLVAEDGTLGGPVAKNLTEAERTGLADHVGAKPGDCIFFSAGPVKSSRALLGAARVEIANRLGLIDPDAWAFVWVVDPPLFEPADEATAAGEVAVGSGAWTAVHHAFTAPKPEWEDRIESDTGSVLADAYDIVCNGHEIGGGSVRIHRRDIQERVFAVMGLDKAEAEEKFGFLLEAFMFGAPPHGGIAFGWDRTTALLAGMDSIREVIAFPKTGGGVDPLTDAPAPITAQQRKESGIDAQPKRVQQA
As to the kind of experiment: Assay for Asp RNA synthetase-1 from Mycobacterium tuberculosis. The class given is functional. The conditions noted are these: 30 µM. Set-up: scale not given: direction of the effect not stated beside the values.

Experiment [2] concerns the target Shiga toxin 2 (Escherichia coli O157:H7) (UniProt P09385+P09386). As to the kind of experiment: E. coli 0.157:H7 Shiga Toxin SOP - stx2 screening assay. The conditions noted are these: 30 µM. Set-up: scale not given: direction of the effect not stated beside the values. The class given is functional.

`NC(=O)CSCC(=O)N1CCc2cc(Cl)cc(Cl)c2C1`: the Percent Effect is 12.7% in experiment [1] and -44.7% in experiment [2].
As to `O=C1c2cnc(N3CCOCC3)nc2CN1c1ccc2c(c1)OCO2`, the Percent Effect was 7.52% in experiment [1] and -25.1% in experiment [2].
In the same order, the values of `CCn1cnnc1C1CCN(C(=O)c2ccccc2OC)CC1` are -4.13% and 14.1%.
In the same order, the values of `Cc1ccc(CN2C[C@@H]3COC[C@H](NS(C)(=O)=O)[C@@H]3C2)o1` are 3.2% and -0.0539%.
As for `O=C(NCc1csc(Br)c1)c1ccc(=O)[nH]n1`, the Percent Effect in experiment [1] was -0.83%; in experiment [2], -13.6%.
On to `NS(=O)(=O)CCNC(=O)C1(c2ccc(Br)cc2)CC1`, for which the results for the Percent Effect in experiment [1] and in experiment [2] were 1.66% and -28.2%, respectively.
In the same order, the values of `O=C1C(NCc2nnc3n2CCCC3)CCN1c1ccccc1` (configuration not stated) are -1.97% and -28.4%.
In the same order, the values of `Cn1cnc2c1C(COCC1CC1)CN(Cc1ccsc1)C2` (configuration not stated) are 5.14% and -1.62%.
For `CC(C)c1n[nH]c(C(=O)Nc2cc[nH]n2)c1Br`, the Percent Effect in experiment [1] is -4.43%; in experiment [2], 13.3%.
In the same order, the values of `CC(=O)N1CCCN(C(=O)c2csc(-c3ccc(C)cc3C)n2)CC1` are -7.84% and -0.511%.
Regarding `CCn1ccnc1CN1CCOC(CNc2cccnn2)C1` (configuration not stated), the Percent Effect is -0.152% in experiment [1] and -18.9% in experiment [2].
In the same order, the values of `COc1cccc(CNCc2nnc3n2CC(C(F)(F)F)CC3)c1` (configuration not stated) are -0.0987% and -19.1%.
`COc1ccc(CNC(C)c2ccc3[nH]c(=O)[nH]c3c2)cc1` (configuration not stated): the Percent Effect is 2.66% in experiment [1] and -13.7% in experiment [2].
For `Cc1nnc2n1CCN(CCOc1ccccc1)C2`, the Percent Effect was -6.3% in experiment [1] and -21.5% in experiment [2].
In the same order, the values of `CC(C)c1nnc(NC(=O)NCc2ccnc(N(C)C)c2)s1` are -3.25% and -21.8%.
In the same order, the values of `CN(C)[C@@H]1CCN(C(=O)c2ccsc2)[C@H]1Cc1cnn(C)c1` are -0.691% and -4.3%.
In the case of `CNC(=O)c1ccc(OC2CCN(S(C)(=O)=O)CC2)c(Cl)c1`, the Percent Effect in experiment [1] is -0.864%; in experiment [2], -64.7%.
In the same order, the values of `CCS(=O)(=O)N1CCC2(CCCN(Cc3cc(OC)ccc3F)C2)C1` (configuration not stated) are 0.836% and -3.7%.
In the same order, the values of `Cc1ncc2c(n1)CN(CC(=O)Nc1ccncc1)CC2` are -0.281% and 5.69%.
In the same order, the values of `CCc1nnc(Nc2cccc(C3CCN(CCO)CC3)n2)s1` are -4.6% and -9.69%.
Regarding `CN(C)C(C(=O)N1CCC(N2CCSCC2)CC1)c1ccccc1F` (configuration not stated), the figures for the Percent Effect in experiment [1] and in experiment [2] were -8.47% and -3.63%, respectively.
In the same order, the values of `CC1=Nc2c(c(=O)[nH]n2C2CCOCC2)C(c2cccc(Br)c2)S1` (configuration not stated) are 0.0871% and 15%.
In the same order, the values of `Cc1cnn(CC2CN(CC(=O)N3CCc4ccccc43)CCO2)c1` (configuration not stated) are -4.75% and -15.5%.
In the same order, the values of `CCc1ccc(S(=O)(=O)Nc2cc(OC)c(OC)cc2C(=O)O)s1` are 5.87% and 27.3%.
Regarding `CS(=O)(=O)NCc1cnc2n1CCN(Cc1ccsc1)CC2`, the Percent Effect was -2.39% in experiment [1] and -23.6% in experiment [2].
`O=C(Cn1cc(-c2ccccc2)ncc1=O)Nc1nnc[nH]1`: the Percent Effect in experiment [1] is -0.342%; in experiment [2] it was 6.34%.
In the same order, the values of `CCOc1cccc(CNc2ccccc2C(=O)OC)c1O` are -5.37% and -53.6%.
In the same order, the values of `CN1CC2(COCCN(C(=O)c3ccco3)C2)OCC1=O` (configuration not stated) are 8.76% and 9.96%.
In the same order, the values of `CS(=O)(=O)N1CC[C@]2(C[C@@H](OCC3CCC3)CO2)C1` are -2.3% and 6.17%.
As to `CC(C)(C)NC(=O)CN1CCN(C(=O)Nc2ccc(F)cc2F)CC1`, the Percent Effect is -2.94% in experiment [1] and -44.1% in experiment [2].
Turning to `COc1cc2nc3n(c(=O)c2cc1OC)CCN(C)CC3`, the Percent Effect in experiment [1] was -1.59%; in experiment [2], -7.54%.
In the same order, the values of `CC(=O)N1CCn2c(C(=O)N(C)C)cnc2C1` are -2.78% and -21.6%.
Regarding `Cc1cc(C(C)NC(=O)N2CCC(n3cncn3)CC2)c(C)s1` (configuration not stated), the results for the Percent Effect in experiment [1] and in experiment [2] were 0.6% and 6.48%, respectively.
For `CN(Cc1ccon1)C(=O)C1CC(=O)N(Cc2ccncc2)C1` (configuration not stated), the Percent Effect in experiment [1] was 5.91%; in experiment [2], 6.22%.
In the same order, the values of `c1cnc(NCc2cncc3c2CCN(Cc2cccs2)C3)nc1` are 3.81% and -9.08%.
In the same order, the values of `CCN(Cc1ccc2c(c1)OCO2)Cc1nc(C)no1` are 4.08% and 23.9%.
In the same order, the values of `CCN(CC)C1CCN(C(=O)NCc2nncn2CC)CC1` are -0.573% and -26%.
Turning to `OC1CCCN(Cc2c(-c3ccco3)[nH]c3ncccc23)C1` (configuration not stated), the Percent Effect was -0.134% in experiment [1] and 6.33% in experiment [2].
In the same order, the values of `CC(NC(=O)NCc1cc[nH]n1)c1ccc2c(c1)CCC(=O)N2` (configuration not stated) are -1.15% and -11.9%.
In the same order, the values of `CC(=O)N1CCN([C@@H]2CC[C@@H](NC(=O)c3cncc(C)c3)[C@H]2O)CC1` are -1.5% and -14%.
In the same order, the values of `CCN(CC)C(C(=O)NCc1ccc(N2CCCC2)nc1)C(C)C` (configuration not stated) are -8.76% and 9.3%.
Consider `CC(C)NC(=O)C1CN(C(N)=O)Cc2ccnn2C1` (configuration not stated), for which the Percent Effect in experiment [1] is -3.46%; in experiment [2] it was -5.82%.
Regarding `c1ccc2sc(CN3CCCC3c3noc(C4CC4)n3)nc2c1` (configuration not stated), the Percent Effect in experiment [1] was -1.34%; in experiment [2], 3.03%.
Take `CCn1ccnc1CN1CCCC(CO)(Cc2cccc(Cl)c2)C1` (configuration not stated): the values for the Percent Effect in experiment [1] and in experiment [2] were 10% and 15.9%, respectively.
In the same order, the values of `CC(=O)c1cccc(NC(=O)Cn2cc(I)cn2)c1` are 6.41% and -55.6%.
In the same order, the values of `c1sc(C2CCCC2)nc1CN1CCn2c(nnc2C2CC2)C1` are 3.23% and 27.9%.
In the same order, the values of `Cc1nnc(Nc2cccc(C3CCN(CCO)CC3)n2)s1` are -2.1% and 2.64%.
As to `CNc1cc(C2CCCN2Cc2ccccc2OCC(=O)O)ccn1` (configuration not stated), the Percent Effect in experiment [1] came to 5.46%; in experiment [2], 4.73%.
In the same order, the values of `O=C(N1CCCO1)[C@@]12CCO[C@@H]1CCN(Cc1ccccc1)C2` are -1.34% and -5.88%.
In the same order, the values of `Cc1nc(N2CCOCC2)nc2c1CCN(Cc1cccnc1)CC2` are 2.91% and -7%.
Turning to `CS(=O)(=O)N1CCC2(CC1)CC(CC(=O)NC1CC1)c1ccccc12` (configuration not stated), the Percent Effect was 6.15% in experiment [1] and 4.11% in experiment [2].
